Shown are actives, neighbours in structure and some others; about 5.4% of the full set was active somewhere.
PP1 inh: PP1-alpha phosphatase inhibitors, primary screen, counter-screen for PP5 inhibitor project, biochemical, fluorescence, OMFP substrate, single point | Serine/threonine-protein phosphatase PP1-alpha catalytic subunit (Homo sapiens), P62136 | purified PP1alpha | inhibition, % at 6.7 µM | 320,000 tested, 0.9% active;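 active = inhibition above the mean inhibition of all tested compounds plus 3 SD, computed separately for each screening campaign, cut at about 15% in these data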
Target sequence (P62136 whole entry, looked up): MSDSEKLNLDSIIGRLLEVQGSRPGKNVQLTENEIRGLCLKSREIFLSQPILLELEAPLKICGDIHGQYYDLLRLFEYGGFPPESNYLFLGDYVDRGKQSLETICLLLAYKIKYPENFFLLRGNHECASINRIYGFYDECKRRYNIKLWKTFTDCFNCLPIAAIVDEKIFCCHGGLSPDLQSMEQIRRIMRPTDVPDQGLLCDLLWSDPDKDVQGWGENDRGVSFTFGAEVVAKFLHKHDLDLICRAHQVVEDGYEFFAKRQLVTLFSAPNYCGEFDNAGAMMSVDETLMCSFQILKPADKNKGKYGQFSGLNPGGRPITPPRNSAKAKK
CSC inhib: cancer stem cell viability inhibitors, primary screen, luminescence | cancer stem cell-like cells viability | inhibition, % at 7.5 µM | 300,000 tested, 1.1% active | AID 2717, 2010; in the data active = inhibition above about 75%; inconclusive = no clear call, values can overlap the other calls; tested in HMLE shEcad cells
PP5 primary: PP5 phosphatase inhibitors, primary screen, biochemical, fluorescence. inhibition, % at 6.7 µM. 320,000 tested, 0.18% active. Serine/threonine-protein phosphatase 5 (Homo sapiens), P53041. AID 1987, 2009. purified PP5c, OMFP substrate fluorescence;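 active = inhibition above the campaign's mean inhibition across all tested compounds plus 3 SD, cut at about 9.5% in these data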;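 also: 0% = DMSO only and 100% = 100 µM cantharidin control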
ALR inh: inhibitors of human ALR sulfhydryl oxidase, primary screen, biochemical, H2O2 detection, HRP-luminol luminescence, single point; inhibition, % (no concentration beside the values); purified ALR, DTT oxidation; 290,000 tested, 3.8% active;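 active = mean replicate inhibition above about 79%, with every replicate also reaching it, limit read from the data; inconclusive = only one of the two criteria met; inactive = mean below limit and not every replicate reaching it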
Target sequence (P55789 whole entry, looked up): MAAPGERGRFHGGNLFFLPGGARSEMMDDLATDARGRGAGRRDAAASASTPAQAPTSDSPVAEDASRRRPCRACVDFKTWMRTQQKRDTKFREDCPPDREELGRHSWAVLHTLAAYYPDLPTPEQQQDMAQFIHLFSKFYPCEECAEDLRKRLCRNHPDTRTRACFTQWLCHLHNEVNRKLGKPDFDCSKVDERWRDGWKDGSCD
Calb FLC: C. albicans growth inhibition with fluconazole, primary screen, CaCi-2 strain, Alamar Blue fluorescence; AID 1979, 2009; growth inhibition, % (no concentration beside the values); C. albicans CaCi-2 (fluconazole-resistant clinical isolate) + fluconazole, 48 h; 300,000 tested, 0.57% active;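 active = growth inhibition above about 58% in most replicates, limit read from the data, passing the limit was not always enough; inconclusive = exactly half the replicates above a set limit; inactive = most replicates below a set limit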;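 also: all wells also contain fluconazole at 8 µg/ml as a sub-toxic cotreatment; 0% = median of DMSO wells and 100% = median of geldanamycin control wells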
Numbers without * were called inactive; ? = inconclusive; nt = no result given.

SMILES	PP1 inh	CSC inhib	PP5 primary	ALR inh	Calb FLC
COc1ccccc1OCC(=O)N1CCCC(Nc2ccc(F)c(F)c2)C1 (stereo not drawn)	-1	-15	1	41	18
Cc1cc(F)ccc1NCc1ccccc1[N+](=O)[O-]	6	2	5	99*	32
On1c(-c2ccc(Cl)cc2Cl)nc2ncccc21	-1	-15	-1	-3	5
COC(=O)c1ccc(CO/N=C2\CCCc3nonc32)cc1	-4	7	-1	-2	-9
CCOC(=O)C1CCCN(c2c(NCCCN(C)c3ccccc3)c(=O)c2=O)C1 (stereo not drawn)	0	5	0	99*	-5
CCOC(=O)c1nnn(-c2nn3nnnc3c3ccccc23)c1C	-2	5	1	98*	11
COc1cccc(/C=N/NC(=O)CNC(=O)c2cccnc2)c1O	0	11	0	92*	-3
Cc1cc(NC(=O)CC(C)C)c(=O)n(Cc2cccc(F)c2)c1	-1	17	-8	-25	-13
COC(=O)Cc1c(C)c2ccc(OC(=O)c3ccccc3)cc2oc1=O	5	-5	1	98*	9
COc1ccc(CN(CCC#N)C(=S)NC(=O)c2ccccc2)cc1	3	-5	2	1	11
Cc1ccc2c(c1)N(CC(=O)NCC(C)c1ccccc1)C(=O)c1cccnc1O2 (stereo not drawn)	-2	-8	5	-2	-4
O=C(Nc1ccccc1C(=O)O)c1cccc(NS(=O)(=O)c2ccc(Br)cc2)c1	8	nt	0	13	10
Cc1ccc(S(=O)(=O)c2cc3ccc(O)cc3oc2=O)cc1C	-2	1	0	nt	-8
CCOC(=O)CSC1=C(C#N)C(=O)NC2(CCCCC2)S1	-3	-9	1	98*	-6
Cc1cc(C(=O)CN2C(=O)C(=O)N(Cc3ccco3)C2=O)c(C)n1CCc1ccccc1	3	nt	-1	0	nt
CN(C)c1cccc(C(=O)OCC(=O)Nc2ccccc2Sc2ccccc2)c1	4	5	3	7	-4
COc1ccccc1N1C(=N)S/C(=C\c2ccc(-c3ccccc3C(=O)O)o2)C1=O	-3	0	1	98*	-4
CC1CC(N(C(=O)c2ccco2)c2ccccc2)c2ccccc2N1 (stereo not drawn)	1	-7	1	97*	-8
COc1ccccc1OCc1nc(-c2cccc([N+](=O)[O-])c2)no1	1	9	2	-7	-6
O=S(=O)(Nc1ccc(S(=O)(=O)Nc2ccccc2)cc1)c1ccccc1	-6	2	-4	nt	-6
Cc1ccc(N(C(=O)c2ccc(Br)o2)C2C=CS(=O)(=O)C2)cc1 (stereo not drawn)	0	11	-1	77*	-7
COc1ccc(Cn2ccnc2SCC(=O)Nc2nnc(C)s2)cc1	-1	-19	-2	35	-11
O=C1C(=O)c2ccc(-c3ccccc3)cc2-c2ccccc21	0	131*	3	-21	34
Cc1cc(N/N=C/c2ccc(O)cc2O)nc(-c2ccccc2O)n1	0	99*	-1	5	3
COC(=O)c1ccc(NC(=O)CSc2nnc(COc3c(C)cccc3C)o2)cc1	-3	-17	-1	-4	-1
SMILES	PP1 inh	CSC inhib	PP5 primary	ALR inh	Calb FLC
CCCc1nnc(NC(=O)CNc2ccc(F)cc2)s1	0	1	2	1	nt
CCOC(=O)c1ccoc1CSCc1ccc(C(=O)OC)o1	-2	2	0	99*	2
Cc1ccc(OCC(=O)Nc2cc(S(=O)(=O)N3CCCCC3)ccc2N2CCN(C)CC2)c(C)c1	4	14	1	-1	-13
CCCC(c1nnnn1Cc1ccco1)N1CCN(c2cc(Cl)ccc2C)CC1 (stereo not drawn)	3	136*	4	-11	nt
Cn1nc(C(=O)N2CCOCC2)c2ccccc2c1=O	-4	-3	0	-15	1
CCCn1c(N)c(C(=O)CSc2nnc(N)s2)c(=O)[nH]c1=O	1	nt	-1	0	nt
COc1ccc(C)c2sc(N(CCCN(C)C)C(=O)c3ccc(S(=O)(=O)N4CCc5ccccc5C4)cc3)nc12	5	-7	2	-24	3
Cc1cccc(C)c1NC(=O)CSc1nnc(-c2ccco2)c(-c2ccco2)n1	11	12	2	99*	2
COc1cc(CC2COC(=O)C2(O)Cc2ccc(O)c(OC)c2)ccc1O (stereo not drawn)	-1	-10	4	87*	3
O=C(CSc1c2c(nc3ccccc13)CCCC2)NCc1ccco1	-5	6	0	98*	12
CC(NC(=O)c1ccco1)C(c1cccs1)N1CCN(c2ccc(F)cc2)CC1 (stereo not drawn)	8	8	7	99*	15
CCCCc1nn2c(N)c(/C=C3\C=Nc4ccccc43)c(=O)nc2s1	-3	29	-1	38	19
CC1(C)CC(=O)C2=C(C1)c1c(ccc3ccccc13)NC2c1cc([N+](=O)[O-])cc([N+](=O)[O-])c1O (stereo not drawn)	12	58	2	53	111*
Cc1cccc(-c2nc3ccccc3c(=O)n2NC(=O)c2ccc([N+](=O)[O-])c(C)c2)c1	-6	-5	0	-2	-29
COc1ccc(N(C(=O)Cn2nnc3ccccc32)C(C(=O)NC(C)(C)C)c2ccc(OC)c(O)c2)cc1 (stereo not drawn)	-4	-10	-1	12	78*
Cc1onc(-c2ccccc2Cl)c1C(=O)Nc1sc2c(c1C#N)CCC2	1	18	-2	16	77*
CS(=O)(=O)Cc1ccc(C(=O)NCC2(N3CCCCC3)CCCCC2)cc1	-3	-4	2	nt	-4
Cc1c(N2C(=O)/C(=C\c3ccccc3O)SC2=S)c(=O)n(-c2ccccc2)n1C	5	14	3	15	2
Cc1c(C(=O)O)c2cc(O)ccc2n1-c1ccccc1	-1	-20	2	80*	-5
O=S(=O)(/N=C(\[O-])C[n+]1ccccc1)c1ccc(Cl)cc1	0	0	-1	-17	-3
CC1CCCC(C)N1C(=O)COC(=O)CCC1CCCC1 (stereo not drawn)	2	2	0	nt	4
O=C(CCc1c[nH]c2ccccc12)NCc1cccc(Cl)c1	6	nt	4	nt	-2
CN1C(=O)c2ccccc2NC(=O)[C@]12O[C@@H]2c1cccc(O)c1	-5	-15	2	99*	0
COc1cc(/C=C/C(=O)/C=C(O)/C=C/c2ccc(O)c(OC)c2)ccc1O	-2	4	3	0	nt
CCOC(=O)Cc1csc(NC(=O)CSc2nnc(-c3ccc(NS(=O)(=O)CC)cc3)o2)n1	4	-10	0	98*	85*

High-throughput results from PubChem.
